Bioassay records as filed in PubChem.
IL1B secr inh: inhibitors of inflammasome signaling (IL-1 beta secretion); hit rate 4.7% among 360,000; THP-1 LPS/ATP IL-1B secretion, AlphaLISA, 16 h; hits give low values; activity change, % at 57.5 µM; in the data active = activity change below about -50%; inconclusive = mostly about -30% to -49%; note: % is set by controls: 0 for no effect and ±100 for the full control effect
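Secreted IL-1B measured by AlphaLISA bead assay after 16 h compound exposure of THP-1 cells; compounds (final up to 57.5 uM) added 1 h before LPS (250 ng/mL) and ATP (1.25 mM) stimulation; lower signal means less secretion.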
TGFb SMAD3 inh: inhibitors of TGF-b signaling; HepG2 CAGA-GFP TGF-b/SMAD3 reporter, GFP fluorescence, 18 h; TGF-beta stimulated, 500 pg/mL final; Potency, µM (series often up to 46.1 µM), inactives show at the top dose activity, negative = inhibition, usual class: inhibitors; hit rate 1.2% among 410,000; note: potency is the fitted concentration of half-maximal effect; % is set by controls: 0 for no effect and ±100 for the full control effect; nearly all actives have a fitted effect of over 65% in size
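HEPG2 CAGA-GFP, 1000 cells/well; 2 h settle, 37 C; cpd via pin tool; TGF-b 500 pg/mL final; 18 h, 37 C; GFP imaging ex488/em500-530; %Activity normalised to -TGF-b and +DMSO controls; CRC fit, curve class.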
DT40 TDP1 no CPT: qHTS for Inhibitors of human tyrosyl-DNA phosphodiesterase 1 (TDP1): qHTS in cells in absence of CPT. hit rate 15% among 420,000. DT40 Tdp1-/- hTDP1 cells, no CPT, ATP luminescence, 48 h. AID 686978, 2013. Potency, µM (highest dose often 46.2 µM), for inactives: top-dose activity change, negative = growth inhibition, hits mostly inhibitors; note: potency is the fitted concentration of half-maximal effect; % is set by controls: 0 for no effect and ±100 for the full control effect; nearly all actives have a fitted effect of over 55% in size
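Compound effects on proliferation are scored in DT40 Tdp1-/-;hTDP1 cells in the absence of CPT. ATP levels (CellTiter-Glo luminescence) are recorded after a ≥48 hr, 37 °C incubation.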
ASM inhibitor: blocks human secretory acid sphingomyelinase; placental ASM, HMU-PC fluorogenic substrate, 60 min; Potency, µM (titrated, usually from 57.5 µM), for the others: top-dose activity change, negative = inhibition, hits mostly inhibitors; hit rate 0.006% among 340,000; AID 504937; note: potency is the fitted concentration of half-maximal effect
Target sequence (P17405 47-631 limits assumed): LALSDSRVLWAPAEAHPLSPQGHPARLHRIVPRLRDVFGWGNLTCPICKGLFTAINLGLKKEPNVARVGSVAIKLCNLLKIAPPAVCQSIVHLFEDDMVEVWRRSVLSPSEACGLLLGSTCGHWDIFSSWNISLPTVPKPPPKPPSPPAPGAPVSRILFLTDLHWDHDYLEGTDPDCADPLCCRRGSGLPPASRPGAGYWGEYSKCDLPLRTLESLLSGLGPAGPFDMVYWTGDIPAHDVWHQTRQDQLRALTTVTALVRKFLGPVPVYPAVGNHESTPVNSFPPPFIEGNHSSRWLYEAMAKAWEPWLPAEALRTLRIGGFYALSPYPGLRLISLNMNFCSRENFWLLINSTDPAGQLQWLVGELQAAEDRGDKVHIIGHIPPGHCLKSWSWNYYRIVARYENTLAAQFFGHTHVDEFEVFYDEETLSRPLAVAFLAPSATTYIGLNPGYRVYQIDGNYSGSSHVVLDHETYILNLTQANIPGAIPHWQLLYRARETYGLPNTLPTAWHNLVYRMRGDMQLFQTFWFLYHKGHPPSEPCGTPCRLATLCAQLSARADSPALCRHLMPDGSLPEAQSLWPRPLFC
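Steps: dispense placental human ASM, pin compound, wait 10 min at room temperature, add HMU-PC0 substrate at 9 uM final, incubate 60 min at 37 °C, add stop solution raising pH to 10, read fluorescence.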
HepG2 viability: kills HepG2 cells in TGF-b inhibitor counter-screen | hit rate 0.76% among 410,000 | Potency, µM (top dose mostly 46.1 µM), for inactives: at the top dose activity change, negative = cytotoxicity, usual class: cytotoxic | HepG2 CAGA-GFP viability, ATP luminescence, 18 h; note: potency is the fitted concentration of half-maximal effect
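CellTiter-Glo luminescence gave cytotoxicity after 18 hours at 37 degrees C. The cells were HepG2 CAGA-GFP in 1% FBS DMEM, stimulated with 500 pg/mL TGF-beta after compound addition. %Activity was normalised to no-cell wells (complete cell-killing) and DMSO (no toxicity), and curves were fitted and classified.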
DT40 TDP1 CPT: DT40-hTDP1 cell growth loss with CPT; chicken DT40 Tdp1-/-;hTDP1 cells + 20 nM CPT, ATP luminescence, 48 h; Potency, µM (top dose mostly 46.2 µM), inactives show at the highest dose activity change, negative = growth inhibition, usual class: inhibitors; hit rate 12% among 420,000; AID 686979; note: potency is the fitted concentration of half-maximal effect; % is set by controls: 0 for no effect and ±100 for the full control effect; nearly all actives have a fitted effect of over 55% in size
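Chicken DT40 Tdp1-/- cells stably complemented with human TDP1 were seeded at 400 cells/well in medium containing 20 nM camptothecin, exposed to pin-transferred compounds, and grown at 37 °C for at least 48 hr. Viability was read as ATP luminescence.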
* = called active by the depositor; i = inactive; ? = inconclusive; · = not tested or not shown; ! = not active in a repeat; [ ] = dose if it differs, or a comment. In the library only some 19% were active in any assay of this set; here they are far more common. Unless noted, calls come from the whole dose curve; as a rule, active = well fitted curve in the direction sought with a large enough effect; inconclusive = small, poorly fitted or top-dose-only effect, or another doubt; inactive = no such curve, though single readings can be large; an effect the other way counts as inactive or inconclusive.

SMILES	IL1B secr inh	TGFb SMAD3 inh	DT40 TDP1 no CPT	ASM inhibitor	HepG2 viability	DT40 TDP1 CPT
N=C(N)SCCc1ccc(OCc2ccc([N+](=O)[O-])cc2)cc1	·	·	?	·	·	8.41µM*
COc1cc(/C=N/NC(=O)C(=O)NCc2ccco2)cc(Br)c1O	12.1	-5.1%	0.7%	3.2%	8.7%	-0.5%
CC1=NNC(=O)/C1=C\c1cn(-c2ccccc2)nc1-c1ccc(Cl)cc1	-118.6*	3.55µM*	5.17µM*	-4.5%	-94.2%	5.17µM*
COc1ccc(N2CCN(C(=O)Cn3c(=O)c4cccn4c4cccnc43)CC2)cc1	9.0	0.2%	-27.5%	3.2%	3.7%	?
Cc1ccc(CN(C)C(=O)c2cc(Br)c(Br)s2)o1	-21.7	11.7%	?	-2.4%	-16.5%	?
CC1C=CC=CC=CC=CC=CC=CC=CC(OC2OC(C)C(O)C(N)C2O)CC2OC(O)(CC(O)CC(O)C(O)CCC(O)CC(O)CC(=O)OC(C)C(C)C1O)CC(O)C2C(=O)O (stereo unspecified)	62.7	?	3.26µM*	-25.6%	0.0%	4.61µM*
CN(C)S(=O)(=O)c1ccc(C(=O)OCC2CC2(Cl)Cl)cc1 (stereo unspecified)	22.9	2.4%	-27.2%	0.5%	10.6%	8.4%
Cc1c(NC(=O)CN2C(=O)NC3(CCCC3)C2=O)c(=O)n(-c2ccccc2)n1C	-3.1	0.6%	0.7%	8.9%	-37.5%	9.9%
O=C(Nc1nc(OCCN2CCCC2=O)cnc1/C=C\c1ccccc1)c1cc2ccccc2s1	-19.3	-4.5%	?	·	-22.3%	29.1µM*
CC(C)[C@H](NC(=O)c1ccc(C(C)(C)C)cc1)C(=O)Nc1nnc(C2CC2)s1	-3.3	?	?	·	-23.8%	23.1µM*
CC(=O)c1ccc(NC(=O)CN2C(=O)c3cccnc3Sc3ccccc32)cc1	·	6.3%	?	·	-3.1%	?
CC1CCC2(CC1)NC(=O)N(CC(=O)N1CCN(C(=O)c3cccs3)CC1)C2=O (stereo unspecified)	0.7	0.0%	0.1%	-3.1%	-27.6%	-1.3%
O=C1CN(C(=O)c2ccccc2F)c2ccccc2N1	12.4	-3.9%	-11.5%	4.1%	0.5%	-8.5%
NC[C@@H]1O[C@H](C23CC4CC(CC(C4)C2)C3)Cc2c1ccc(O)c2O	-24.6	-20.5%	23.1µM*	-14.6%	-55.8%	23.1µM*
O=C(Cc1ccsc1)Nc1ccc(Cl)cc1Cl	-23.2	-12.3%	0.9%	-1.0%	-7.7%	-1.6%
COc1ccc(NC(=O)C2CCC(CNS(=O)(=O)c3csc(C(N)=O)c3)CC2)cc1 (stereo unspecified)	·	-3.8%	-15.3%	·	-5.7%	?
CN(NS(=O)(=O)c1ccc(Br)cc1)c1nc(C(F)(F)F)nc2ccccc12	-55.1*	?	?	-11.5%	-42.9%	23.1µM*
COc1ccccc1CCn1c(=O)c(C)nc2cncnc21	·	·	?	·	·	1.9%
COc1ccc(CCN2CCCC(CN(C)C(=O)c3ccoc3C)C2)cc1 (stereo unspecified)	i	11.1%	-28.6%	3.0%	20.7%	-18.6%
N#Cc1cccnc1N1CCN(C(=O)c2ccc3c(c2)S(=O)(=O)c2ccccc2C3=O)CC1	?	0.1%	?	-0.7%	-0.6%	25.9µM*
O=C(C[C@@H]1C/C=C\CCC(=O)O[C@H](c2ccccc2)CNC1=O)N[C@H](CO)Cc1ccccc1	5.0	-17.2%	-13.2%	11.8%	-7.8%	-8.5%
Cn1cnc([N+](=O)[O-])c1S(=O)(=O)c1ccc(Cl)cc1	-137.9*	11.2µM*	2.91µM*	5.4%	17.8µM*	1.16µM*
COc1ccc(NC(=O)Cn2cc(C(C)=O)c3ccccc32)cc1	48.5	-11.9%	?	-1.2%	-20.7%	5.17µM*
COc1cccc(-c2ncn(CCc3ccccc3OC)c2C(C)C)c1	-10.3	·	5.8µM*	·	·	7.31µM*
Cc1ccc(-c2nnn(CC(=O)N(c3ccc(F)cc3)C(C(=O)NC(C)(C)C)c3ccco3)n2)o1 (stereo unspecified)	20.8	0.0%	?	-1.1%	13.3%	-3.0%
SMILES	IL1B secr inh	TGFb SMAD3 inh	DT40 TDP1 no CPT	ASM inhibitor	HepG2 viability	DT40 TDP1 CPT
COc1ccc([C@@H]2CC=C(C(=O)O)[C@H](c3cccc(Cl)c3)N2S(=O)(=O)c2ccccc2C)cc1	38.3	-23.8%	-8.5%	0.5%	-16.4%	-17.3%
Cc1ccc(Cn2c(=O)c3c(nc4n3CCN4c3cc(C)cc(C)c3)n(C)c2=O)cc1	·	7.1%	-11.7%	·	1.8%	-0.1%
CCOc1ccccc1NC(=O)/C(C#N)=C/c1c(C)nn(-c2ccccc2)c1Cl	-50.8*	22.7%	?	-3.0%	11.4%	?
COc1ccc(-c2ccc(C(=O)NCc3ccncc3)c3occc23)c(C)c1	-28.9	-14.7%	1.84µM*	·	-34.4%	2.06µM*
CN1C(=O)Cc2cc(S(=O)(=O)CCC(=O)N3CCN(c4ccc(Cl)cc4)CC3)ccc21	·	?	14.6µM*	·	-20.7%	20.6µM*
COC(=O)c1c(C)oc2ccc(N(C(=O)Oc3ccccc3)S(=O)(=O)c3ccc(Cl)c([N+](=O)[O-])c3)cc12	-104.6*	-10.8%	20.6µM*	-4.5%	-0.3%	?
CCOC(=O)CC(=O)CSc1nc2ccc(C)cc2cc1C#N	6.3	-1.3%	0.731µM*	21.5%	-3.7%	1.16µM*
O=S(=O)(/N=C(/Nc1ccc(Cl)c(S(=O)(=O)Nc2ccccc2Cl)c1)c1ccc(F)cc1)c1ccccc1	-74.8*!	?	-6.5%	-4.5%	7.9%	2.7%
Cc1cnc(C(=O)N2CCCC(C(=O)c3ccc(Cl)cc3C)C2)cn1 (stereo unspecified)	80.0	2.1%	?	1.3%	-1.2%	?
Cc1cc(-c2ccnc(-n3ncc(C(=O)N(C)Cc4nccs4)c3C)n2)c(C)s1	·	·	?	·	·	-2.8%[9.04 µM]
O=C(CSc1ncc(S(=O)(=O)c2ccc(Cl)cc2)c(=O)[nH]1)Nc1ccc2c(c1)OCCO2	·	1.9%	·	·	-28.3%	·
CC(Oc1ccccc1)C(=O)Nc1ccccc1C(=O)OCc1cc(=O)n2nc(C(C)C)sc2n1 (stereo unspecified)	·	-1.3%	20.6µM*	·	-0.8%	?
Cn1nc(C(C)(C)C)cc1N1C(=O)CCC1(C)C(=O)Nc1ccc2ccccc2c1 (stereo unspecified)	18.9	-6.3%	?	·	-4.5%	?
O=C(NCCS(=O)(=O)NCc1ccccc1Cl)c1ccccc1	12.3	-7.1%	8.7%	1.6%	-0.9%	-1.9%
